# Compound activity (PubChem)
# Avidin bead fluor: green autofluorescence of compounds with avidin beads – biophysical, 488/530 nm, flow cytometry, artefact control, profiling panel; compound fluorescence 488/530 nm; stronger effect = higher value; fluorescence (KMESF) at 10 µM; hit rate 0.38% among 220,000; in the data active means fluorescence above about 47
# EP2 antag: human EP2 receptor antagonists, primary screen, TR-FRET cAMP, C6 glioma cells. hit rate 0.52% among 260,000. C6 glioma cells expressing human EP2; cells stimulated with saturating PGE2. inhibition, % at 25 µM. AID 1422, 2008;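 active means percent inhibition above 40 after rounding to a whole number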;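 further: rat C6 glioma host cells with rolipram phosphodiesterase inhibitor present; the protocol text gives 20 µM as final concentration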
# Target sequence (P43116 whole entry, looked up): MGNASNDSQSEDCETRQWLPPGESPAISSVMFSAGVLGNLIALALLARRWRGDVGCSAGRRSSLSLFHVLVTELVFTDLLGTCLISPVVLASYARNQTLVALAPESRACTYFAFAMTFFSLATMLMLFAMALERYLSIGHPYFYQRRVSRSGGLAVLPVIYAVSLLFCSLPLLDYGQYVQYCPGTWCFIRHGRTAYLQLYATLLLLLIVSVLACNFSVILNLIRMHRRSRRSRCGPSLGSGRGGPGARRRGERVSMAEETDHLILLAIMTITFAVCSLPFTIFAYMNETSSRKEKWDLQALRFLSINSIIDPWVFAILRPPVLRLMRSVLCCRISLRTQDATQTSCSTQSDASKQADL
# HMGR II inh: inhibitors of E. faecalis class II HMGR, primary screen, biochemical, Enterococcus faecalis. HMG-CoA reductase (Enterococcus faecalis, mvaE). purified E. faecalis HMGR, NADPH absorbance 340 nm kinetic. inhibition, % at 10 µM. hit rate 0.41% among 190,000;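 active means inhibition above a set limit, the median over all tested compounds plus 3 SD, cut at about 9.5% in these data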;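 further: enzyme runs in reverse so mevalonate oxidation gives rising NADPH absorbance; 0% = complete reaction with DMSO and 100% = background rate lacking mevalonate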
# EP2 mod: EP2 receptor modulators, cAMP readout, primary screen, cell-based, HTRF cAMP, PGE2 stimulation | EP2-expressing cells, cAMP HTRF FRET, PGE2 co-stimulation | hit rate 0.83% among 260,000 | induction, % at 25 µM;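 active means compounds whose cAMP rise, as percent of the full-agonist control response, exceeds 60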;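 further: rat C6 glioma line stably carrying human EP2 under a CMV promoter; the protocol text gives 20 µM as final concentration; 100% = response of wells given 1 µM PGE2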
# GSH fluor: compound fluorescence on glutathione beads, profiling panel, artefact control, biophysical, 488/530 nm, flow cytometry; GSH beads flow cytometry, compound fluorescence 488/530 nm; stronger effect = higher value; fluorescence (KMESF) at 10 µM; AID 1776, 2009; hit rate 0.25% among 190,000; in the data active means fluorescence above about 89;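 further: glutathione beads carrying GST-tagged Bcl family fusion proteins plus one bare bead set; values are compound well signal with DMSO vehicle wells as background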
# EP2 cAMP induct: cAMP induction in EP2, EP4, beta2-AR and parental cells, confirmation, counter-screen for EP2 modulator project, cell-based, five parallel assays, C6 glioma, HEK293 | AID 1080, 2008 | calls only at 20 µM (by protocol) | cAMP HTRF induction; plus low (about EC15) PGE2 agonist | hit rate 47% among 1,300 | shares compounds with EP2 mod;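 active means cAMP induction above 50% in the main assay while under 30% in all four parallel counter assays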;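 further: rat C6 glioma cells stably expressing human EP2 receptor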
# Starred values were filed as active, the others as inactive; i = inactive; nt = not tested or not shown; + = active, no number; ! = repeats disagree. Shown are actives, neighbours in structure and some others; about 2.1% of the full set was active somewhere.
SMILES,Avidin bead fluor,EP2 antag,HMGR II inh,EP2 mod,GSH fluor,EP2 cAMP induct
O=C(OCc1ccc(Cl)cc1)c1ccccc1C(=O)c1ccccc1,14,2.5,4.9,70.1*,23,+
O=C1/C(=C/c2cccnc2)SC(=NCc2ccccc2)N1Cc1ccccc1,nt,1.4,-0.9,66.4*,12,+
Cc1ccc(/C=N/N(Cc2ccccc2)c2ccccc2)o1,nt,6.3,2.2,69.1*,64,+
COC(=O)/C(=C/c1c[nH]c2ccccc12)NC(C)=O,2,9.7,-7.7,-15.4,6,nt
CCC(=O)N(CC)c1nc(-c2cc(OC)ccc2OC)cs1,24,7.2,-0.2,77.7*,20,+
Cc1ccc(CN2CCc3c(nc(N4CC(C)OC(C)C4)[nH]c3=O)C2)cc1C (stereo unspecified),nt,nt,nt,-0.7,nt,nt
COc1ccc(N2C(=O)CC(N3CCC(O)(c4ccc(Cl)cc4)CC3)C2=O)cc1 (stereo unspecified),13,10.7,-2.6,5.8,51,nt
N#CC1(Cc2ccccc2Cl)c2ccccc2C=CN1C(=O)c1ccccc1 (stereo unspecified),12,nt,-1.1,69.5*,41,i
CC1=CC(C)(C)N2C(=O)C3(SCC(=O)N3c3ccc(F)cc3)c3cc(C)cc1c32 (stereo unspecified),9,3.1,-2.1,76.4*,41,+
C=CCc1cc(C=O)cc(OC)c1OCc1c(Cl)cccc1Cl,5,8.1,-2.7,91.7*,9,+
COc1ccc2cc(CN(C(=S)NC(C)c3ccccc3)C3CCCC3)c(=O)[nH]c2c1 (stereo unspecified),nt,12.2,nt,13.6,nt,nt
CCc1nn(CC(=O)N(C)C)c(=O)c2cc3sccc3n12,nt,nt,nt,16.9,nt,nt
COc1ccccc1-c1nnc(SCC(=O)c2ccc(C3CCCCC3)cc2)n1Cc1ccco1,39,7.2,3.9,53.8,18,+
CCCc1nnc(SCc2ccc(C(=O)OC)o2)n1N,28,7.7,-0.6,6.7,9,nt
Cc1ccc2[nH]c(=O)c(C(c3nnnn3Cc3ccc(F)cc3)N3CCN(C)CC3)cc2c1 (stereo unspecified),nt,16.9,nt,-42.7,nt,nt
CCOC(=O)c1oc2ccccc2c1NC(=O)c1cccc(OC)c1OC,25,10.1,-0.8,65.8*,26,i
S=c1[nH]nc(Cc2cccs2)n1-c1ccccc1,3,nt,-3.0,3.7,19,nt
Cc1ccc(N(CC(=O)N/N=C/c2ccc(OC3CSC3)cc2)S(=O)(=O)c2ccccc2)cc1,11,15.0,0.1,75.8*,35,+
O=C(c1nc2ccccc2s1)C1CCN(C(=O)c2ccc(OC3CSC3)cc2)CC1,nt,nt,nt,-92.5,nt,nt
C=CCNC(=O)C1CCN(C(=O)c2ccc(Cl)cc2)CC1,nt,7.5,nt,-66.5,nt,nt
COc1ccc(N=Cc2cc(Cc3ccccc3Cl)cc([N+](=O)[O-])c2O)cc1OC,33,3.4,3.8,71.8*,8,+
CCC(CN1CCOCC1)NC(=O)Cc1c(C)[nH]c2ccc(F)cc12 (stereo unspecified),nt,10.4,nt,-28.9,nt,nt
Cc1nn2c(N3CCN(C(=O)c4ccco4)CC3)cc(C(C)(C)C)nc2c1-c1ccccc1,10,9.1,-4.2,78.2*,15,+
Cc1cc2c(o1)c1cnn(CC(=O)N3CCCCC3)c(=O)c1n2C,nt,nt,nt,20.3,nt,nt
CCCCc1ccc(-n2c(Cc3cccs3)n[nH]c2=S)cc1,6,9.3,-6.8,70.6*,18,+
SMILES,Avidin bead fluor,EP2 antag,HMGR II inh,EP2 mod,GSH fluor,EP2 cAMP induct
CCCSc1nnc(NC(=O)c2sc3nc(-c4cccs4)ccc3c2N)s1,6,7.6,-3.0,-33.7,16,nt
Cc1cccc(C(=O)Nc2cccc(OCC(=O)O)c2)c1,7,0.9,-8.3,94.9*,13,+
COc1ccc(C(=O)N2CCC(c3nc4c(nnn4Cc4ccc(F)cc4)c(=O)[nH]3)CC2)cc1OC,nt,12.1,nt,-4.2,nt,nt
COc1cccc(CC(=O)NC(c2ccc(F)c(F)c2)c2nccn2C)c1 (stereo unspecified),nt,9.3,nt,-45.5,nt,nt
Cc1nc(N2N=C(c3ccc(Cl)cc3)CC2c2ccco2)sc1C(=O)N(C)C (stereo unspecified),24,5.2,-1.4,72.0*,23,+
COC(=O)c1cc2occc2n1Cc1cccc(C)c1,9,3.3,-3.7,76.5*,15,+
CSc1nc(-c2ccc(Cl)cc2)nn1S(=O)(=O)c1ccc(Cl)cc1,6,11.9,1.4,51.1,23,nt
CN(C)c1nc(N)nc(N(c2ccccc2)c2ccccc2)n1,7,17.8,0.9,9.9,18,nt
Cc1ccc(O)c(C2=Nc3ccccc3N=C(c3cccs3)C2)c1,3,-1.2,-0.4,69.1*,17,i
CCn1nnc(-c2ccccc2NC(=O)c2cc(OC)cc(OC)c2)n1,5,3.1,-3.7,73.9*,27,+
COc1cccc(NC(=O)c2cn3ccc(C)cc3n2)c1,nt,10.8,nt,-4.7,nt,nt
Cc1cc(C(F)(F)F)nn1CC(=O)NNC(=S)Nc1ccc(F)cc1,15,6.3,1.7,-5.7,35,nt
COc1ccc(Cn2c(-c3ccc(OC)cc3)nc3ccccc32)cc1,4,nt,1.1,66.9*,15,i
COc1ccc2[nH]c(=O)c(CN(CCO)Cc3nnnn3CCc3ccccc3)cc2c1,nt,9.9,nt,-48.9,nt,nt
CCOC(=O)c1sc(NC(=O)CCN2CC(C)OC(C)C2)c(C(=O)OCC)c1C (stereo unspecified),7,nt,0.8,50.3,34,i
CC(C)(C)C1CCC(OC(=O)c2ccncc2)CC1 (stereo unspecified),5,-1.5,-1.8,84.3*,15,i
CC(C)(C)NC(=O)C(c1ccccc1F)N(Cc1cccnc1)C(=O)c1csnn1 (stereo unspecified),nt,5.9,nt,4.0,nt,nt
Cn1c(=O)c2c(nc(SCC(=O)c3cccs3)n2Cc2ccc(F)cc2)n(C)c1=O,11,32.9,1.2,75.0*,38,i
CC1(C)CC2(CCCN(C(=S)Nc3ccccc3)C2)CCO1 (stereo unspecified),9,2.8,nt,-7.2,nt,nt
Cc1cc(=O)oc2cc(OC(C)C(=O)N3CCOCC3)ccc12 (stereo unspecified),13,4.4,1.4,14.8,7,nt
Clc1ccc(COn2c(-c3ccccc3)nc3ccccc32)cc1,10,3.3,-2.0,66.7*,28,i
O=C(Nc1ccc(S(=O)(=O)Nc2ncccn2)cc1)c1cc(Cl)ccc1Cl,nt,10.6,nt,-36.2,nt,nt
